Assay results taken from PubChem BioAssay.
Where “and” joins values, the source holds several entries; their conditions need not be identical. Equal values may be shown once. Calls of active or inactive are those of the source. Cut-off read from the data, not from the text of the source, unless noted: active = inhibition above about 80%; inactive = the rest.

How the values were obtained:
[1] = system: Hepatitis C virus NS3 helicase; experiment: blockers of NS3h binding to ssDNA – biochemical, fluorescence polarization, LOPAC1280 library, primary screen (AID 687035; in the data active = inhibition above about 37%); settings: Purified HCV NS3 helicase, Cy5-dT15 ssDNA binding fluorescence polarization; stronger effect = higher value; concentration not given here
[2] = compounds altering Cy5-DNA-NS3h complex signal – biochemical, LOPAC1280, artefact control for HCV NS3 helicase inhibitor project (AID 687037; call rule not given here); settings: Cy5-DNA-NS3h complex fluorescence interference counterscreen
[3] = blockers of cellular phospholipid synthesis – cell-based, LOPAC library, screen 4, primary screen (AID 1347384; call rule not given here); settings: animal cells, phospholipid biosynthesis inhibition screen; at 10 µM
[4] = galactose survival enhancers in mitochondrial complex I cybrids – cell-based, galactose medium, ATP luminescence, primary screen (AID 1645843;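 active = z-score of at least 1.8 in each of two replicates, scored against plate mean and spread of sample wells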;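 note: positive z means more ATP and so rescue of galactose-driven cybrid death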); settings: complex I mutant cybrid cells, 72 h, stronger effect = higher value
[5] = target: NAD(+) hydrolase SARM1 (Homo sapiens) (UniProt Q6SZW1); experiment: blocking NAD cleavage by SARM1 SAM-TIR – cell lysate, NAD-Glo luminescence (AID 1508614;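 active = compound whose remaining NAD level is above about 45 nM, limit read from the data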;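 note: higher remaining NAD means stronger inhibition of SARM1 NADase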); settings: SAM-TIR HEK293T lysate NADase, at 1 µM, stronger effect = higher value
[6] = target: Mitogen-activated protein kinase 7 (Homo sapiens) (UniProt Q13164); experiment: Gal4-ERK5 driven luciferase induction – cell-based, HTS, primary screen (AID 1508626;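 active = luciferase signal above three times the same-plate solvent-only control wells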;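 note: luciferase driven by Gal4-ERK5 fusion binding five Gal4 sites before minimal TATA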); settings: HeLa Gal4-ERK5 transactivation, 18 h, at 5 µM, stronger effect = higher value
[7] = P. berghei load reduction in hepatocytes – cell-based, HepG2, luciferase luminescence, HepG2 viability, primary screen (AID 624349; in the data active = parasite load remaining mostly below about 12%, no sharp cut-off; inactive = mostly above about 10%;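 note: 100% = mean of DMSO negative control wells on the same plate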); settings: P. berghei liver stage in HepG2, luciferase luminescence, concentration not given here; parasite load remaining: stronger effect = lower value; viability: measured here: HepG2 viability without parasites
[8] = growth inhibition, single agents and combos, LFS_MB_1R, cell-based, cisplatin or BGB combos, synergistic combos for chromothripsis tumors (AID 1671452); settings: LFS_MB_1R medulloblastoma cells, stronger effect = higher value;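 note: cells exposed for 96 hours before readout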
[9] = growth inhibition, single agents and combos, CRL2098, cell-based, BGB or cisplatin IC20 combos, synergistic combos for chromothripsis tumors (AID 1671454); settings: CRL2098 osteosarcoma cells, drug combinations, stronger effect = higher value;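 note: cells exposed for 96 h before readout; 0% = vehicle DMSO and 100% = killing by high DMSO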
[10] = growth inhibition, single agents and combos, HD-MB03, cell-based, BGB or cisplatin IC20 combos, synergistic combos for chromothripsis tumors (AID 1671455; in the data active = inhibition above about 83%;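 note: 0% = vehicle DMSO and 100% = high DMSO as cytotoxic control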); settings: HD-MB03 medulloblastoma cells, stronger effect = higher value
[11] = growth inhibition, single agents and combos, UWB1.289, cell-based, BGB or cisplatin combos, synergistic combos for chromothripsis tumors (AID 1671456); settings: UWB1.289 ovarian carcinoma cells, stronger effect = higher value;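 note: cells exposed to compound for four days; 0% = vehicle DMSO and 100% = killing by high DMSO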
[12] = growth inhibition, single agents and combos, LFS_MB_2R, cell-based, cisplatin combos, synergistic combos for chromothripsis tumors (AID 1671457); settings: LFS_MB_2R medulloblastoma cells, stronger effect = higher value;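 note: cells exposed to compound for four days before readout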
[13] = UWB1.289_BRCA1 ovarian cancer growth, cell-based, BGB or cisplatin combinations (AID 1671459); settings: UWB1.289 BRCA1 ovarian carcinoma, drug combinations, stronger effect = higher value
[14] = drug combination toxicity in non-malignant astrocytes – cell-based, BGB or cisplatin IC20 combos, cytotoxicity control for chromothriptic childhood tumor combination screen (AID 1671460); settings: Human astrocytes, viability inhibition, drug combinations, at 0.5 µM, stronger effect = higher value;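 note: cells exposed to compounds for 96 hours before viability readout; 0% = vehicle and 100% = killing control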
[15] = liver-stage malaria parasite load reduction – cell-based, known kinase inhibitor set, luminescence, hepatoma host viability (AID 624392; call rule not given here;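 note: infected cells incubated roughly two days before readout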); settings: Plasmodium liver stage in hepatoma cells, luciferase luminescence, concentration not given here; liver cell % of control: measured here: host liver cell viability; parasite % of control: stronger effect = lower value
[16] = compounds altering circadian rhythm period length – cell-based, LOPAC library, luminescence reporter (AID 2774; call rule not given here;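 note: values are relative to mean of DMSO wells on each plate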); settings: circadian reporter cells, at 7 µM, actives lie on both sides
[17] = chitosan synthesis blockers in C. neoformans – flow cytometry, Cibacron Brilliant Red staining (AID 1347148; call rule not given here;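 note: compound exposure lasted three days at 37 degrees C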); settings: Cryptococcus neoformans chitosan, stronger effect = lower value; at 10 µM unless noted
[18] = measured here: combination with BGB IC40, at 0.05 µM
[19] = measured here: combination with cisplatin, at 0.5 µM
[20] = measured here: combination with cisplatin, at 5 µM
[21] = measured here: combination with BGB at IC20, at 0.5 µM
[22] = measured here: combination with cisplatin at IC20, at 0.5 µM
[23] = measured here: combo with BGB at IC20, at 0.5 µM
[24] = measured here: combo with cisplatin at IC20, at 0.5 µM
[25] = measured here: inhibition with BGB combination, at 0.05 µM
[26] = measured here: inhibition with cisplatin combination, at 0.05 µM
[27] = BGB combination, concentration series, at 5 µM
[28] = cisplatin combination, concentration series, at 5 µM
[29] = measured here: combo with BGB IC20
[30] = measured here: combo with cisplatin IC20

NAD(+) hydrolase SARM1 (Homo sapiens), sequence (Q6SZW1 whole entry, looked up, the tested form may be a part): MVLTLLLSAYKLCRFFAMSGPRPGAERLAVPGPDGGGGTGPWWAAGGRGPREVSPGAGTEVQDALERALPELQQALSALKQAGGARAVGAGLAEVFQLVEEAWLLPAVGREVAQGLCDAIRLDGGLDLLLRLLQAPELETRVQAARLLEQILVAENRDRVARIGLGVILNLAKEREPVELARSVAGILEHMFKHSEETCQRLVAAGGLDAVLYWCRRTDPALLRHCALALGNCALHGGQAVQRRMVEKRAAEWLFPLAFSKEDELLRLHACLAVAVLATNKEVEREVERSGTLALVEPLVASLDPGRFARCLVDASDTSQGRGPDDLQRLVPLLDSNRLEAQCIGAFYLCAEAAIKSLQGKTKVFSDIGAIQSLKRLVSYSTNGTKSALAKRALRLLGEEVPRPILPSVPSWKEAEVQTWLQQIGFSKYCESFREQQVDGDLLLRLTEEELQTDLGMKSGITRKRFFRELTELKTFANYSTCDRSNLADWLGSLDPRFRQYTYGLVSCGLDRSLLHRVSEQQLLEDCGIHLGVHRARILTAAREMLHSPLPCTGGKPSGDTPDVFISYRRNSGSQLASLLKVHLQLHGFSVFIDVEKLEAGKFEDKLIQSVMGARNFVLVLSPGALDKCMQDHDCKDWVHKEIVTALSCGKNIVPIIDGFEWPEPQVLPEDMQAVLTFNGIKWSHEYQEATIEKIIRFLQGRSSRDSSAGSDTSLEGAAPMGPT
Mitogen-activated protein kinase 7 (Homo sapiens), sequence (Q13164 whole entry, looked up, the tested form may be a part): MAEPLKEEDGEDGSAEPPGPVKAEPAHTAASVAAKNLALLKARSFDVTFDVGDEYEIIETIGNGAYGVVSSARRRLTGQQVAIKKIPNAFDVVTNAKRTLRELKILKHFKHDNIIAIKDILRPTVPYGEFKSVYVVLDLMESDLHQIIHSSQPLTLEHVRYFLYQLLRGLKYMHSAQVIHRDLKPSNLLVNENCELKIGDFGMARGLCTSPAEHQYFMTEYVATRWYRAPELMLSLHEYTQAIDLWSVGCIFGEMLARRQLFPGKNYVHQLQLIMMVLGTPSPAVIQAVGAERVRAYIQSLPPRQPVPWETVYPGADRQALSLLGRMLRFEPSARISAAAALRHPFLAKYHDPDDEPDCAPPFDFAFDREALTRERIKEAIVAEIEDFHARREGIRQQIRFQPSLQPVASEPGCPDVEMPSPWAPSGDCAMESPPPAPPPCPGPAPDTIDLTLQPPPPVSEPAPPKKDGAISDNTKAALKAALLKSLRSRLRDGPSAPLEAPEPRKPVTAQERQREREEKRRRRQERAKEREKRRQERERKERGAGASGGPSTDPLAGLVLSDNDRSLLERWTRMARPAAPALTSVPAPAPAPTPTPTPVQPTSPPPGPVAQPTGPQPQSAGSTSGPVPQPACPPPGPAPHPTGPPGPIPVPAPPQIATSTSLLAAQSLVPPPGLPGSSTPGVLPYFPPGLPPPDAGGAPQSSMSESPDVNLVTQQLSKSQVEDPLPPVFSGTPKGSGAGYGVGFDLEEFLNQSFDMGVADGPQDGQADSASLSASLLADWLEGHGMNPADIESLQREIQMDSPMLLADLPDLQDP

For NC(N)=Nc1nc(CSCCC(N)=NS(N)(=O)=O)cs1, the inhibition [1] was -3% (inactive), the fluorescence ratio (interference) [2] was 1 (inactive) and the outcome [3] was “inactive”. The z-score [4] was 1.1 (inactive) and 1.27 (inactive).

With Nc1nc2[nH]cc(CCc3ccc(C(=O)N[C@@H](CCC(=O)O)C(=O)O)cc3)c2c(=O)[nH]1 the remaining NAD [5] was 10 nM (inactive).

In the case of CCCCCCCCCCCCCCCC(=O)OC[C@@H](NC(=O)C(Cl)Cl)[C@H](O)c1ccc([N+](=O)[O-])cc1, the remaining NAD [5] is reported as 10 nM (inactive) and the luciferase signal [6] is reported as 64 AU (inactive).

In the case of CC(O)C1C(=O)N2C(C(=O)O)=C(SC3CNC(C(=O)N(C)C)C3)C(C)C12 (centres undefined), the z-score [4] is reported as 0.545 (inactive).

With C[N+]1(C)[C@@H]2CC(OC(=O)C(O)(c3cccs3)c3cccs3)C[C@H]1[C@@H]1O[C@@H]12 (some centres undefined) the parasite load remaining [7] was 18% (inactive), the viability [7] was 66.5% and the z-score [4] was 0.685 (inactive).

In the case of CC(C)OC(=O)[C@H](C)N[P@](=O)(OC[C@H]1O[C@@H](n2ccc(=O)[nH]c2=O)[C@](C)(F)[C@@H]1O)Oc1ccccc1, the inhibition ([8]; at 0.5 µM) is reported as -18.8% (inactive), the inhibition [8, 18] is reported as -16% and the inhibition [8, 19] is reported as -13.4%. For the same molecule, the inhibition [8, 20] was -6.21%, the inhibition ([9]; at 0.5 µM) was -13.4% (inactive) and the inhibition [9, 21] was 11.7%. The inhibition [9, 22] was -20.8%, the inhibition ([10]; at 0.5 µM) was -3.62% (inactive) and the inhibition [10, 23] was -1.34%. The inhibition [10, 24] was -5.16%, the inhibition ([11]; at 0.5 µM) was 0.46% (inactive) and the inhibition [11, 25] was -14.4%. For the same molecule, the inhibition [11, 26] was -6.56%, the inhibition ([12]; at 0.5 µM) was -20% (inactive) and the inhibition [12, 19] was -25%. For the same molecule, the inhibition [12, 20] was -21.1%, the inhibition [13, 27] was 0.431% and the inhibition ([13]; at 0.5 µM) was -0.57% (inactive). The inhibition [13, 28] was 20%, the inhibition [14] was 4.95% (inactive) and the inhibition [14, 29] was 12%. The inhibition [14, 30] was 8.21%.

With COc1cc(Oc2ccnc3cc(OC)c(OC)cc23)ccc1NC(=O)NC(C)c1nccs1 (centres undefined) the liver cell % of control [15] was 91.8% and 94.8% and 112% and the parasite % of control [15] was 110% (inactive) and 137% (inactive) and 49.5% (inactive).

In the case of OCc1ccc(-c2nn(Cc3ccccc3)c3ccccc23)o1, the period change [16] is reported as -0.37 h (inactive), the inhibition [1] is reported as 0% (inactive) and the fluorescence ratio (interference) [2] is reported as 1 (inactive). The fold fluorescence [17] was 11.2 [at 164.3 µM] (inactive), the outcome [3] was “inactive” and the z-score [4] was -0.46 (inactive).

For Cc1cc(C(C)Nc2ccccc2)c2nc(N3CCOCC3)cc(=O)n2c1 (centres undefined), the parasite load remaining [7] was 33.1% (inactive), the viability [7] was 62.4% and the liver cell % of control [15] was 99% and 87.4% and 105%. For the same molecule, the parasite % of control [15] was 84.7% (inactive) and 70.8% (inactive) and 54.4% (inactive).

In the case of COc1ccc(Cc2nccc3cc(OC)c(OC)cc23)cc1OC, the outcome [3] is reported as “inactive”.

For COCCNCCCn1c(C(=O)CF)c(-c2ccc(C)cc2)c2c(N)ncnc21, the parasite % of control [15] was 34.2% (inactive) and 108% (inactive) and 115% (inactive).

For COc1cc2ncnc(-n3nc(-c4ccccn4)nc3N)c2cc1OC, the inhibition ([8]; at 0.5 µM) was -45.7% (inactive), the inhibition [8, 18] was -46.2% and the inhibition [8, 19] was -87.1%. For the same molecule, the inhibition [8, 20] was -37.2%, the inhibition ([9]; at 0.5 µM) was -78.1% (inactive) and the inhibition [9, 21] was -51.1%. For the same molecule, the inhibition [9, 22] was -60.2%, the inhibition ([10]; at 0.5 µM) was -15.7% (inactive) and the inhibition [10, 23] was -13.6%. For the same molecule, the inhibition [10, 24] was -21.1%, the inhibition ([11]; at 0.5 µM) was -16.4% (inactive) and the inhibition [11, 25] was -29.1%. For the same molecule, the inhibition [11, 26] was -13.1%, the inhibition ([12]; at 0.5 µM) was -18.6% (inactive) and the inhibition [12, 19] was -13.8%. The inhibition [12, 20] was 1.78%, the inhibition [13, 27] was 15% and the inhibition ([13]; at 0.5 µM) was -15.7% (inactive). For the same molecule, the inhibition [13, 28] was 9.66%, the inhibition [14] was 6.38% (inactive) and the inhibition [14, 29] was 7.82%. It also gave an inhibition [14, 30] of -1.55%.

In the case of Cn1cc(-c2ccc3nnc(C(F)(F)c4ccc5ncccc5c4)n3n2)cn1, the liver cell % of control [15] is reported as 86.8% and 81.6% and 92.2% and the parasite % of control [15] is reported as 347% (inactive) and 352% (inactive) and 281% (inactive).

In the case of Cc1cnc(CNC(=O)c2c(=O)c3ccc(N4CCCN(C)CC4)nc3n3c2sc2ccccc23)cn1, the inhibition ([8]; at 0.5 µM) is reported as 6.38% (inactive) and -24.6% (inactive), the inhibition [8, 18] is reported as -8.97% and -9.02% and the inhibition [8, 19] is reported as 91.9% and 6.04%. The inhibition [8, 20] was 104% and 102%, the inhibition ([9]; at 0.5 µM) was 31.8% (inactive) and -46.4% (inactive) and the inhibition [9, 21] was 40.6% and -32.3%. The inhibition [9, 22] was 37% and -70.3%, the inhibition ([10]; at 0.5 µM) was 51.2% (inactive) and 21.9% (inactive) and the inhibition [10, 23] was 53.1% and 31.3%. For the same molecule, the inhibition [10, 24] was 36.7% and 11.5%, the inhibition ([11]; at 0.5 µM) was 39.7% (inactive) and 9.86% (inactive) and the inhibition [11, 25] was -5.3% and -40%. For the same molecule, the inhibition [11, 26] was -10.5% and -7.68%, the inhibition ([12]; at 0.5 µM) was -14.9% (inactive) and -31.5% (inactive) and the inhibition [12, 19] was -16.1% and -30.8%. The inhibition [12, 20] was 108% and -28.8%, the inhibition [13, 27] was 117% and 38.3% and the inhibition ([13]; at 0.5 µM) was 44.8% (inactive) and 2% (inactive). For the same molecule, the inhibition [13, 28] was 122% and 71.6%, the inhibition [14] was 45.8% (inactive) and 19.7% (inactive) and the inhibition [14, 29] was 41.5% and 16.4%. For the same molecule, the inhibition [14, 30] was 31.2% and 2.96%.

For O=C(NOC[C@H](O)CO)c1ccc(F)c(F)c1Nc1ccc(I)cc1F, the outcome [3] was “inactive”.
